Assay results published in PubChem BioAssay AID1159580 (chemical genetic matrix, 2015).
The campaign covered roughly 5,500 compounds. About 2,000 (36%) were called active. About 18% were inconclusive and are not listed. No stated cut-off is given here; in the data, active means normalized growth mostly below about 0.91 (no sharp cut-off); inconclusive means no clear call, values can overlap the other calls; inactive means mostly above about 0.92. Some of the results follow.

Assay: chemical genetic growth profiling, strain panel (AID 1159580);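 further: tested at 20 µM; growth read once vehicle control cultures reached saturation at 30 °C; 1 = growth at the plate median or of vehicle wells; lower values mean less growth of the strain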
Conditions: growth OD

Measured: normalized growth

Clc1ccc(C(OCCN2CCCCC2)c2ccccc2)cc1 (centres undefined)
inactive: S. cerevisiae deletion strains, locus YJR043C, strain POL32, active compounds read low 1.02 | S. cerevisiae deletion strains, locus YJR075W, strain HOC1, active compounds read low 0.948 | S. cerevisiae deletion strains, locus YKL009W, strain mrt4, active compounds read low 0.996 | S. cerevisiae deletion strains, locus YKL068W, active compounds read low 1 | S. cerevisiae deletion strains, locus YKL085W, strain MDH1 (second series), active compounds read low 0.997 | S. cerevisiae deletion strains, locus YKL085W, strain MDH1, active compounds read low 0.997 | S. cerevisiae deletion strains, locus YKL160W, strain elf1, active compounds read low 1.02 | S. cerevisiae deletion strains, locus YKL190W, strain CNB1, active compounds read low 1.01 | S. cerevisiae deletion strains, locus YKR001C, strain vps1, active compounds read low 0.994 | S. cerevisiae deletion strains, locus YKR026C, strain gcn3, active compounds read low 1.02 | S. cerevisiae deletion strains, locus YKR091W, strain srl3, active compounds read low 1.02 | S. cerevisiae deletion strains, locus YLL001W, strain dnm1, active compounds read low 1.02 | S. cerevisiae deletion strains, locus YLL026W, active compounds read low 1.02 | S. cerevisiae deletion strains, locus YLL041C, strain sdh2, active compounds read low 1.01 | S. cerevisiae deletion strains, locus YLR027C, strain aat2, active compounds read low 1.02 | S. cerevisiae deletion strains, locus YLR039C, strain RIC1, active compounds read low 1.26 | S. cerevisiae deletion strains, locus YLR058C, strain SHM2, active compounds read low 1 | S. cerevisiae deletion strains, locus YLR102C, strain apc9, active compounds read low 0.999 | S. cerevisiae deletion strains, locus YLR221C, strain rsa3, active compounds read low 1.01 | S. cerevisiae deletion strains, locus YLR258W, strain gsy2, active compounds read low 1.02 | S. cerevisiae deletion strains, locus YLR262C, strain YPT6 (second series), active compounds read low 1.07 | S. cerevisiae deletion strains, locus YLR262C, strain YPT6, active compounds read low 1.27 | S. cerevisiae deletion strains, locus YLR268W, strain sec22, active compounds read low 0.96 | S. cerevisiae deletion strains, locus YLR320W, strain mms22, active compounds read low 1.01 | S. cerevisiae deletion strains, locus YLR330W, strain CHS5, active compounds read low 1.01 | S. cerevisiae deletion strains, locus YLR342W, strain FKS1 (second series), active compounds read low 0.907 | S. cerevisiae deletion strains, locus YLR342W, strain FKS1, active compounds read low 1.04 | S. cerevisiae deletion strains, locus YLR357W, strain rsc2, active compounds read low 1.02 | S. cerevisiae deletion strains, locus YLR370C, strain arc18, active compounds read low 1 | S. cerevisiae deletion strains, locus YLR371W, strain rom2, active compounds read low 1.01 | S. cerevisiae deletion strains, locus YLR384C, strain iki3, active compounds read low 1.01 | S. cerevisiae deletion strains, locus YLR418C, strain cdc73, active compounds read low 0.852 | S. cerevisiae deletion strains, locus YML016C, strain PPZ1, active compounds read low 0.999 | S. cerevisiae deletion strains, locus YML032C, strain rad52, active compounds read low 0.979 | S. cerevisiae deletion strains, locus YML120C, strain ndi1, active compounds read low 1.01 | S. cerevisiae deletion strains, locus YML124C, strain tub3, active compounds read low 1.01 | S. cerevisiae deletion strains, locus YMR058W, strain fet3, active compounds read low 1.02 | S. cerevisiae deletion strains, locus YMR078C, strain ctf18, active compounds read low 1 | S. cerevisiae deletion strains, locus YMR125W, strain sto1, active compounds read low 1.03 | S. cerevisiae deletion strains, locus YMR129W, active compounds read low 1.03 | S. cerevisiae deletion strains, locus YMR205C, strain PFK2, active compounds read low 1.01 | S. cerevisiae deletion strains, locus YMR223W, strain ubp8, active compounds read low 0.987 | S. cerevisiae deletion strains, locus YMR231W, strain pep5, active compounds read low 1.02 | S. cerevisiae deletion strains, locus YMR263W, strain SAP30, active compounds read low 0.977 | S. cerevisiae deletion strains, locus YMR307W, strain GAS1, active compounds read low 1.12 | S. cerevisiae deletion strains, locus YNL067W, strain RPL9B, active compounds read low 0.98 | S. cerevisiae deletion strains, locus YNL071W, strain lat1, active compounds read low 1.02 | S. cerevisiae deletion strains, locus YNL128W, strain TEP1, active compounds read low 0.955 | S. cerevisiae deletion strains, locus YNL153C, strain GIM3, active compounds read low 0.971 | S. cerevisiae deletion strains, locus YNL209W, strain ssb2, active compounds read low 1.03 | S. cerevisiae deletion strains, locus YNL233W, strain BNI4, active compounds read low 0.986 | S. cerevisiae deletion strains, locus YNL248C, strain rpa49, active compounds read low 1.03 | S. cerevisiae deletion strains, locus YNL250W, strain rad50, active compounds read low 0.991 | S. cerevisiae deletion strains, locus YNL271C, strain bni1, active compounds read low 0.997 | S. cerevisiae deletion strains, locus YNL298W, strain CLA4, active compounds read low 1 | S. cerevisiae deletion strains, locus YNL307C, strain MCK1, active compounds read low 0.992 | S. cerevisiae deletion strains, locus YNL322C, strain KRE1 (second series), active compounds read low 1.03 | S. cerevisiae deletion strains, locus YNL322C, strain KRE1, active compounds read low 1.01 | S. cerevisiae deletion strains, locus YNR049C, strain mso1, active compounds read low 0.999 | S. cerevisiae deletion strains, locus YNR052C, strain pop2, active compounds read low 0.965 | S. cerevisiae deletion strains, locus YOL006C, strain TOP1, active compounds read low 0.592 | S. cerevisiae deletion strains, locus YOL012C, strain htz1 0.731 | S. cerevisiae deletion strains, locus YOL147C, strain pex11, active compounds read low 0.997 | S. cerevisiae deletion strains, locus YOR001W, strain rrp6, active compounds read low 1.02 | S. cerevisiae deletion strains, locus YOR061W, strain CKA2, active compounds read low 1 | S. cerevisiae deletion strains, locus YOR069W, strain VPS5, active compounds read low 0.997 | S. cerevisiae deletion strains, locus YOR070C, strain gyp1, active compounds read low 1.03 | S. cerevisiae deletion strains, locus YOR080W, strain dia2, active compounds read low 1.02 | S. cerevisiae deletion strains, locus YOR083W, strain WHI5, active compounds read low 1.02 | S. cerevisiae deletion strains, locus YOR106W, strain vam3, active compounds read low 1.01 | S. cerevisiae deletion strains, locus YOR136W, strain idh2, active compounds read low 1 | S. cerevisiae deletion strains, locus YOR144C, strain elg1, active compounds read low 1 | S. cerevisiae deletion strains, locus YOR184W, strain ser1, active compounds read low 1.04 | S. cerevisiae deletion strains, locus YOR265W, strain rbl2, active compounds read low 1.01 | S. cerevisiae deletion strains, locus YOR270C, strain vph1, active compounds read low 0.797 | S. cerevisiae deletion strains, locus YOR290C, strain snf2, active compounds read low 1.01 | S. cerevisiae deletion strains, locus YOR316C, strain cot1, active compounds read low 1 | S. cerevisiae deletion strains, locus YPL051W, strain arl3, active compounds read low 1.01 | S. cerevisiae deletion strains, locus YPL055C, strain LGE1, active compounds read low 0.958 | S. cerevisiae deletion strains, locus YPL078C, strain atp4, active compounds read low 1.02 | S. cerevisiae deletion strains, locus YPL106C, strain sse1, active compounds read low 1.02 | S. cerevisiae deletion strains, locus YPL240C, strain hsp82, active compounds read low 1.01 | S. cerevisiae deletion strains, locus YPL241C, strain CIN2, active compounds read low 1 | S. cerevisiae deletion strains, locus YPR119W, strain clb2, active compounds read low 1 | S. cerevisiae deletion strains, locus YPR141C, strain kar3, active compounds read low 0.993 | S. cerevisiae deletion strains, locus YPR163C, strain tif3, active compounds read low 0.981 | S. cerevisiae deletion strains, locus YPR167C, strain met16, active compounds read low 1 | S. cerevisiae deletion strains, strain wtn01, active compounds read low 0.974 | S. cerevisiae strains, strain wild type, active compounds read low 0.988
